Assay results taken from PubChem BioAssay AID1159580 (chemical genetic matrix, 2015).
About 2,000 (36%) of roughly 5,500 compounds were called active. Not shown: some 18% with an inconclusive outcome. No stated cut-off is given here; in the data, active means normalized growth mostly below about 0.91 (no sharp cut-off); inconclusive means no clear call, values can overlap the other calls; inactive means mostly above about 0.92. Some of the results follow.

Test: chemical genetic growth profiling, strain panel (AID 1159580);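 further: tested at 20 µM; growth read once vehicle control cultures reached saturation at 30 °C; 1 = growth at the plate median or of vehicle wells; lower values mean less growth of the strain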
Settings: S. cerevisiae deletion strains, growth OD

Measured: normalized growth

CN1CCN(C(=O)OC2c3nccnc3C(=O)N2c2ccc(Cl)cn2)CC1 (centres undefined)
inactive: locus YAL021C, strain ccr4, hits give low values 1 | locus YAL026C, strain drs2, hits give low values 0.993 | locus YAL030W, strain snc1, hits give low values 0.997 | locus YBL061C, strain skt5, hits give low values 0.99 | locus YBR009C, strain hhf1, hits give low values 1.01 | locus YBR023C, strain chs3, hits give low values 0.991 | locus YBR171W, strain sec66, hits give low values 0.997 | locus YBR231C, strain swc5, hits give low values 0.979 | locus YBR279W, strain paf1, hits give low values 1.01 | locus YCL011C, strain gbp2, hits give low values 1 | locus YCL016C, strain dcc1, hits give low values 0.994 | locus YCL069W, strain vba3, hits give low values 1 | locus YCR088W, strain abp1, hits give low values 0.996 | locus YDL005C, strain med2, hits give low values 0.99 | locus YDL040C, strain nat1, hits give low values 0.981 | locus YDR001C, strain nth1, hits give low values 0.992 | locus YDR069C, strain doa4, hits give low values 0.991 | locus YDR137W, strain rgp1, hits give low values 0.998 | locus YDR159W, strain sac3, hits give low values 1.01 | locus YDR195W, strain ref2 0.959 | locus YDR297W, strain sur2, hits give low values 0.979 | locus YDR334W, strain swr1, hits give low values 0.983 | locus YDR335W, strain msn5, hits give low values 1 | locus YDR392W, strain spt3, hits give low values 1.02 | locus YEL003W, strain gim4, hits give low values 1 | locus YEL037C, strain rad23, hits give low values 0.994 | locus YEL061C, strain CIN8 (second series), hits give low values 0.993 | locus YER015W, strain faa2, hits give low values 0.99 | locus YER016W, strain bim1, hits give low values 1.01 | locus YER111C, strain swi4, hits give low values 1 | locus YER155C, strain BEM2 (second series), hits give low values 0.999 | locus YFR010W, strain ubp6, hits give low values 0.987 | locus YGL167C, strain pmr1, hits give low values 0.986 | locus YGL173C, strain kem1, hits give low values 0.976 | locus YGL227W, strain vid30, hits give low values 0.976 | locus YGL240W, strain doc1, hits give low values 1 | locus YGL253W, strain hxk2, hits give low values 0.994 | locus YHR013C, strain ard1, hits give low values 0.98 | locus YHR027C, strain rpn1, hits give low values 1 | locus YHR030C, strain SLT2, hits give low values 1.02 | locus YHR079C, strain IRE1, hits give low values 1.01 | locus YHR142W, strain chs7, hits give low values 1.01 | locus YJL092W, strain hpr5, hits give low values 0.984 | locus YJL095W, strain BCK1 (second series), hits give low values 0.97 | locus YJL095W, strain BCK1, hits give low values 1.01 | locus YJL115W, strain asf1, hits give low values 0.995 | locus YJL129C, strain trk1, hits give low values 0.956 | locus YJL154C, strain vps35, hits give low values 0.993 | locus YJL164C, strain tpk1, hits give low values 1.01 | locus YJL166W, strain qcr8, hits give low values 0.998 | locus YJL187C, strain SWE1, hits give low values 0.994 | locus YJR066W, strain TOR1, hits give low values 0.935 | locus YKL160W, strain elf1, hits give low values 0.984 | locus YKR026C, strain gcn3, hits give low values 0.988 | locus YKR091W, strain srl3, hits give low values 0.995 | locus YLL001W, strain dnm1, hits give low values 0.971 | locus YLL026W, hits give low values 1 | locus YLL041C, strain sdh2, hits give low values 1.01 | locus YLR027C, strain aat2, hits give low values 1 | locus YLR113W, strain HOG1, hits give low values 1 | locus YLR221C, strain rsa3, hits give low values 0.987 | locus YLR258W, strain gsy2, hits give low values 1.01 | locus YLR262C, strain YPT6 (second series), hits give low values 1 | locus YLR320W, strain mms22, hits give low values 1.01 | locus YLR342W, strain FKS1, hits give low values 0.995 | locus YLR357W, strain rsc2, hits give low values 0.978 | locus YLR370C, strain arc18, hits give low values 0.998 | locus YLR384C, strain iki3, hits give low values 0.994 | locus YML120C, strain ndi1, hits give low values 0.985 | locus YMR058W, strain fet3, hits give low values 1 | locus YMR125W, strain sto1, hits give low values 0.946 | locus YMR129W, hits give low values 1 | locus YMR205C, strain PFK2, hits give low values 0.99 | locus YMR231W, strain pep5, hits give low values 0.99 | locus YNL071W, strain lat1, hits give low values 1 | locus YNL183C, strain NPR1, hits give low values 0.957 | locus YNL209W, strain ssb2, hits give low values 1.01 | locus YNL248C, strain rpa49, hits give low values 0.989 | locus YNL322C, strain KRE1 (second series), hits give low values 0.976 | locus YNR049C, strain mso1, hits give low values 1 | locus YOR001W, strain rrp6, hits give low values 0.973 | locus YOR070C, strain gyp1, hits give low values 0.998 | locus YOR080W, strain dia2, hits give low values 0.987 | locus YOR083W, strain WHI5, hits give low values 0.983 | locus YOR106W, strain vam3, hits give low values 0.98 | locus YOR231W, strain MKK1, hits give low values 1.01 | locus YOR265W, strain rbl2, hits give low values 0.993 | locus YOR270C, strain vph1, hits give low values 0.967 | locus YOR290C, strain snf2, hits give low values 1.01 | locus YPL051W, strain arl3, hits give low values 0.988 | locus YPL078C, strain atp4, hits give low values 0.979 | locus YPL106C, strain sse1, hits give low values 1.05 | locus YPL240C, strain hsp82, hits give low values 1 | locus YPL256C, strain CLN2, hits give low values 1.01
